Experimental data: PubChem BioAssay (EPA / NIEHS)
“And” between values parts separate entries of the source, which are not always exact repeats. Equal entries are not always repeated. Results filed as inconclusive are left out. A structure can be active in one record and inactive in another. The source made the active and inactive calls. How the source made its calls, unless noted: active means hit-call score of the fitted dose curve at least 0.9, where 1 is the maximum; inactive means score below 0.9.

Assays:
[1] = target: Glucocorticoid receptor (Homo sapiens) (UniProt P04150); experiment: ATG_GR_TRANS: Attagene TRANS-FACTORIAL HepG2 Assay for human Glucocorticoid Receptor (GR) (AID 2282978; active means hit-call score of the fitted dose curve at least 0.9, where 1 is the maximum;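 further: activators score as hits since higher reporter transcript over DMSO is fitted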); details: HepG2 Attagene TRANS GR reporter, mRNA transcription
Chain of Glucocorticoid receptor (Homo sapiens) (P04150 whole entry, looked up): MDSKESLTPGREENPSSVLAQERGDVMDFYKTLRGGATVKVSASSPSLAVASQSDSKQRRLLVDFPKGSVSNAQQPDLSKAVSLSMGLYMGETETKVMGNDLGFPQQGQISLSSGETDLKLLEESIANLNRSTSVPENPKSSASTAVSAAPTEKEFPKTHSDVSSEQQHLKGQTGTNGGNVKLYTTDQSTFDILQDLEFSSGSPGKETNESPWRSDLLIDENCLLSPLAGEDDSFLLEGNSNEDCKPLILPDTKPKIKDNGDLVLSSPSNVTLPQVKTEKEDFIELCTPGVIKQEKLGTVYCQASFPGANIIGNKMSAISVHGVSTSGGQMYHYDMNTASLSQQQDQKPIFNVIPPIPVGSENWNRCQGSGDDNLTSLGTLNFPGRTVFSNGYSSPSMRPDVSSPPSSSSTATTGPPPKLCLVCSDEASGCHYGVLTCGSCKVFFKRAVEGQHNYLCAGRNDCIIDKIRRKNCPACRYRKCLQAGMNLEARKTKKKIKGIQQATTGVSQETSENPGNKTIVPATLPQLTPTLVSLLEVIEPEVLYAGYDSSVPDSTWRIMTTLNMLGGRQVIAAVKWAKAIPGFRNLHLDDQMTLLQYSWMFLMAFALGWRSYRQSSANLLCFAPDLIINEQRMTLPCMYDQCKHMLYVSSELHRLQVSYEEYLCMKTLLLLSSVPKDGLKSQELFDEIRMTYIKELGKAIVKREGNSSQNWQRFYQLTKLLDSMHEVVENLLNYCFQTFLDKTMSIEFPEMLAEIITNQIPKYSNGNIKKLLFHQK
Summary of the method: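 After 24 h incubation with test chemical, transfected HepG2 cells were lysed for RNA; reporter cDNA was amplified, FAM-labelled, HpaI-digested and sized on a capillary analyser. Signal gain relative to DMSO was scored.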

[2] = target: Bile acid receptor (Homo sapiens) (UniProt Q96RI1); experiment: ATG_FXR_TRANS: Attagene TRANS-FACTORIAL HepG2 Assay for Farnesoid X Receptor (FXR) (AID 2282979; active means hit-call score of the fitted dose curve at least 0.9, where 1 is the maximum;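 further: hits raise reporter mRNA above DMSO so AC50 marks FXR activation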); details: HepG2 Attagene TRANS FXR-GAL4 reporter transcription
Chain of Bile acid receptor (Homo sapiens) (Q96RI1 whole entry, looked up, the tested form may be a part): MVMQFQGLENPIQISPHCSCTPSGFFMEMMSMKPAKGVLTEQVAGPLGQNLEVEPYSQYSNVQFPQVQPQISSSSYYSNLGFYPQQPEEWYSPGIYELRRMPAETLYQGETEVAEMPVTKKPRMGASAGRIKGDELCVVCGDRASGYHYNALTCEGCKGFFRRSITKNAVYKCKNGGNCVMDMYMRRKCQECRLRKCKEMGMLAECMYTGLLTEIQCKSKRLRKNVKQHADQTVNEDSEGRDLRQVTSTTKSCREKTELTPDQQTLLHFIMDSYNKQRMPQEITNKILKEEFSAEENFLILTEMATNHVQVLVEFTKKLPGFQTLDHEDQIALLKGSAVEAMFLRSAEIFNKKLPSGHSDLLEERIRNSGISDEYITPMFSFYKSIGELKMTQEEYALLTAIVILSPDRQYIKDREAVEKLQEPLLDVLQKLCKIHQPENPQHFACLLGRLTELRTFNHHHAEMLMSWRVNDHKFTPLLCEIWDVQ
Summary of the method: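 After 24 h chemical treatment of transfected HepG2 cells, GAL4-UAS reporter transcripts driven by an exogenous FXR-GAL4 fusion were measured by RT-PCR and capillary electrophoresis. Increases over DMSO were fitted.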

[3] = target: Nuclear receptor subfamily 4 group A member 2 (Homo sapiens) (UniProt P43354); experiment: ATG_NURR1_TRANS: Attagene TRANS-FACTORIAL HepG2 Assay for human Nuclear Receptor Related Protein 1 (NURR1) (AID 2282985; active means hit-call score of the fitted dose curve at least 0.9, where 1 is the maximum); details: HepG2 Attagene TRANS reporter, mRNA readout
Chain of Nuclear receptor subfamily 4 group A member 2 (Homo sapiens) (P43354 whole entry, looked up): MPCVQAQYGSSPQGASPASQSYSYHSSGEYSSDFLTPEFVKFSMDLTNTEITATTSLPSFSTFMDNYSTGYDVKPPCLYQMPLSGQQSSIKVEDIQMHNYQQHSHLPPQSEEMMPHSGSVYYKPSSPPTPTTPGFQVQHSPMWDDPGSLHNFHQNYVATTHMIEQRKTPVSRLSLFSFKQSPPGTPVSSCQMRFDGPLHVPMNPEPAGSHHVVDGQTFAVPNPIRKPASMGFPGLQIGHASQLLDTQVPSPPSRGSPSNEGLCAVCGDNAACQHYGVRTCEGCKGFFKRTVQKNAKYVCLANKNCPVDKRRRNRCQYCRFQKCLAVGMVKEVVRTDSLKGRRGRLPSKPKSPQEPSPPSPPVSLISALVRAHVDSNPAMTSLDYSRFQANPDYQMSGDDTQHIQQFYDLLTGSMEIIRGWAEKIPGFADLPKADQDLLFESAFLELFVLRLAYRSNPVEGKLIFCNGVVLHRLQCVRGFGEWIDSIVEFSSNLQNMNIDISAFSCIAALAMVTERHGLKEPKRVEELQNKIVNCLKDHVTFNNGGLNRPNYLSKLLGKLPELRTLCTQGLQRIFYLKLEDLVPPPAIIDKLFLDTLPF
Summary of the method: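 After 24 h chemical dosing, total RNA from transiently transfected HepG2 cells was reverse-transcribed and reporter cDNA PCR-amplified, FAM-labelled and analysed by capillary electrophoresis. Activity fitted in positive direction, DMSO as negative control.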

[4] = target: Transcriptional activator Myb (Homo sapiens) (UniProt P10242); experiment: ATG_Myb_CIS: Attagene CIS-FACTORIAL HepG2 Assay for human Myeloblastosis (Myb) Proto-Oncogene Transcription Factor (AID 2282986); details: HepG2 Attagene CIS-FACTORIAL Myb reporter transcription; actives raise or lower the signal
Chain of Transcriptional activator Myb (Homo sapiens) (P10242 whole entry, looked up): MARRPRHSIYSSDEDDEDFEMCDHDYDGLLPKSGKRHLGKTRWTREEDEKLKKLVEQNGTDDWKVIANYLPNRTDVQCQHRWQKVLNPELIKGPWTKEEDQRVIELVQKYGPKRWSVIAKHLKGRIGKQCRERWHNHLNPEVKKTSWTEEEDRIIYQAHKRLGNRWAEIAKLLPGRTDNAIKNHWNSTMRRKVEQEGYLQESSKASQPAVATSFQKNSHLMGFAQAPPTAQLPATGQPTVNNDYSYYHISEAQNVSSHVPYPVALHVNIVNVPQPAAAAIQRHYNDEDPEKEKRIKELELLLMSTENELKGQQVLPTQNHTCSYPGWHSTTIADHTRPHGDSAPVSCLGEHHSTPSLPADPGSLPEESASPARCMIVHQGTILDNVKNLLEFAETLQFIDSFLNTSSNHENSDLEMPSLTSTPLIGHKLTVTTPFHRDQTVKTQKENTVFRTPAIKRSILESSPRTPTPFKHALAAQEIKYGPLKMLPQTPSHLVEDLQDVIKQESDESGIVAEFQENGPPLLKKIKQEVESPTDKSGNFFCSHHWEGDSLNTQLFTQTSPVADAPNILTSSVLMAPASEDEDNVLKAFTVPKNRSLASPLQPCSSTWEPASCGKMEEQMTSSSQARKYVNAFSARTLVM
Summary of the method: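 After 24 h of compound dosing, total RNA from transfected HepG2 cells is reverse-transcribed and the reporter sequences amplified, labeled and separated by capillary electrophoresis. Values come from bidirectional fitting against DMSO.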

[5] = ATG_NFI_CIS: Attagene CIS-FACTORIAL HepG2 Assay for human Nuclear Factor I (NFI) (AID 2282989); details: HepG2 cis-regulatory reporter, NFI response element transcription; actives raise or lower the signal
Summary of the method: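 Reporter transcription driven by endogenous transcription factors in HepG2 cells; 24 h treatment. Quantitation by labelled RT-PCR fragments on capillary electrophoresis, gain- or loss-of-signal relative to DMSO.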

[6] = target: Myc proto-oncogene protein (Homo sapiens) (UniProt P01106); experiment: ATG_Myc_CIS: Attagene CIS-FACTORIAL HepG2 Assay for human Myelocytomatosis (Myc) Proto-Oncogene Transcription Factor (AID 2282990); details: HepG2, Attagene cis-reporter transcription factor activity; actives raise or lower the signal
Chain of Myc proto-oncogene protein (Homo sapiens) (P01106 whole entry, looked up): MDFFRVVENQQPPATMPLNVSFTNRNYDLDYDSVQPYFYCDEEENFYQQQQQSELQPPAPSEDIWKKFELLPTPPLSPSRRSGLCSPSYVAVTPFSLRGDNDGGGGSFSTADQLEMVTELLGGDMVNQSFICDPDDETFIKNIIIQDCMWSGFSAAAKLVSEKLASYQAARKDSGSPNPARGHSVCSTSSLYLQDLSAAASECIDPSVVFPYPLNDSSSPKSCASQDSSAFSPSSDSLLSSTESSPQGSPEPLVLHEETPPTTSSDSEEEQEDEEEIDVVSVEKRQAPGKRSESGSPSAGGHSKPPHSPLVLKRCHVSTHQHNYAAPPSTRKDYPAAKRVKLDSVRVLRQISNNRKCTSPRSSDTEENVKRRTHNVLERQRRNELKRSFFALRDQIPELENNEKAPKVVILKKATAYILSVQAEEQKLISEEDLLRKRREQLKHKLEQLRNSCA
Summary of the method: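 HepG2 cells transiently transfected with multiple cis-promoter-driven reporter transcription units, so endogenous TF activity is read. After 24 h compound exposure, reporter mRNA was quantified by RT-PCR, 6-FAM labelling, HpaI digestion and capillary electrophoresis; bidirectional fit versus DMSO.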

[7] = ATG_NF_kB_CIS: Attagene CIS-FACTORIAL HepG2 Assay for human Nuclear Factor Kappa B (NF-kB) (AID 2282991); details: HepG2 Attagene cis-factorial NF-kB reporter mRNA; actives raise or lower the signal
Summary of the method: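 Fluorescence of labelled RT-PCR products separated by capillary electrophoresis gives reporter mRNA levels from transfected HepG2 cells exposed 24 h; values are fitted in both directions relative to DMSO.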

[8] = ATG_NRF2_ARE_CIS: Attagene CIS-FACTORIAL HepG2 Assay for human Nuclear Factor Erythroid 2 Related Factor 2 (NFR2) response to Antioxidant Response Elements (ARE) (AID 2282992); details: HepG2 Attagene ARE/NRF2 reporter, transcription factor activity; actives raise or lower the signal
Summary of the method: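 Transient MRTU transfection of HepG2; 24 h compound exposure; TriZol RNA, RT with oligo(dT), PCR, 6-FAM primer extension, HpaI cut, CE. Bidirectional fit vs DMSO.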

[9] = ATG_Oct_MLP_CIS: Attagene CIS-FACTORIAL HepG2 Assay for human Octamer-Binding Transcription Factor (Oct) (AID 2282993); details: HepG2 Attagene cis-factorial Oct reporter, mRNA; actives raise or lower the signal
Summary of the method: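 Transfected HepG2 cells, 24 h treatment. Reporter mRNA quantified by RT-PCR–capillary electrophoresis; bidirectional fitting against DMSO.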

[10] = target: Cellular tumor antigen p53 (Homo sapiens) (UniProt P04637); experiment: ATG_p53_CIS: Attagene CIS-FACTORIAL HepG2 Assay for human p53 Transcription Factor (AID 2282994); details: HepG2 p53 cis-element reporter, Attagene mRNA; actives raise or lower the signal
Chain of Cellular tumor antigen p53 (Homo sapiens) (P04637 whole entry, looked up): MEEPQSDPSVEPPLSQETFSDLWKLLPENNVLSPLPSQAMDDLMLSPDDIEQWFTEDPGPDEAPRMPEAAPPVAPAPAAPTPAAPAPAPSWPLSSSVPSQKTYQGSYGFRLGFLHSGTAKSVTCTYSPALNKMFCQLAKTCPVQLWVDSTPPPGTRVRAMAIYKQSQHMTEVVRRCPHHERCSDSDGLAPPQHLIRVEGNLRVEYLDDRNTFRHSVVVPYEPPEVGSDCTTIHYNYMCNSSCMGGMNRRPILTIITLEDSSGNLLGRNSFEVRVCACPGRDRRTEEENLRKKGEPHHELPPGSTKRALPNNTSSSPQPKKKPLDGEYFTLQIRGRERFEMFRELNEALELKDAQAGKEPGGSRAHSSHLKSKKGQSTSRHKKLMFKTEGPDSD
Summary of the method: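 HepG2, transient MRTU transfection (cis promoter elements, endogenous TFs); 24 h dosing; RNA isolation, RT-PCR, 6-FAM primer extension, HpaI digest, CE fluorescence; bidirectional fit vs DMSO.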

[11] = BSK_3C_TissueFactor: BioMAP Diversity Plus: 3C Assay for Tissue Factor Biomarker Activity (AID 2282997); details: BioMAP 3C HUVEC, tissue factor biomarker readout; actives raise or lower the signal
Summary of the method: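 Endothelial monolayers (human umbilical vein, primary) are dosed, incubated 24 h, and assayed for Tissue Factor by ELISA; DMSO serves as negative control for bidirectional fitting.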

[12] = BSK_3C_uPAR: BioMAP Diversity Plus: 3C Assay for Urokinase-type plasminogen activator receptor (uPAR) Biomarker Activity (AID 2282998); details: BioMAP 3C HUVEC, uPAR biomarker ELISA; actives raise or lower the signal
Summary of the method: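 Readout: ELISA for surface uPAR. System: human umbilical vein endothelial primary cells, 24 h after chemical exposure. Analysis: bidirectional fit, DMSO baseline.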

[13] = BSK_3C_VCAM1: BioMAP Diversity Plus: 3C Assay for Vascular cell adhesion molecule 1 (VCAM1) Biomarker Activity (AID 2282999); details: BioMAP 3C HUVEC, VCAM1 ELISA, cytokine-stimulated; actives raise or lower the signal
Summary of the method: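 Human umbilical vein endothelial cells were dosed with compound for 24 h, after which cell-surface VCAM-1 was quantified by ELISA. Bidirectional curve fitting used DMSO as negative control and activity baseline.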

[14] = BSK_4H_Eotaxin3: BioMAP Diversity Plus: 4H Assay for Eotaxin 3 Biomarker Activity (AID 2283000); details: primary human endothelial cells (HUVEC); actives raise or lower the signal
Summary of the method: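 ELISA quantitation of CCL26 (Eotaxin-3) protein from chemically dosed human vascular endothelial cells at 24 h; increases and decreases both scored relative to DMSO-treated baseline.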

[15] = target: Oxysterols receptor LXR-alpha (Homo sapiens) (UniProt Q13133); experiment: ATG_LXRa_TRANS: Attagene TRANS-FACTORIAL HepG2 Assay for human Liver X Receptor alpha (LXRa) (AID 2282980; active means hit-call score of the fitted dose curve at least 0.9, where 1 is the maximum); details: HepG2 Attagene TRANS reporter, LXRa transactivation
Chain of Oxysterols receptor LXR-alpha (Homo sapiens) (Q13133 whole entry, looked up, the tested form may be a part): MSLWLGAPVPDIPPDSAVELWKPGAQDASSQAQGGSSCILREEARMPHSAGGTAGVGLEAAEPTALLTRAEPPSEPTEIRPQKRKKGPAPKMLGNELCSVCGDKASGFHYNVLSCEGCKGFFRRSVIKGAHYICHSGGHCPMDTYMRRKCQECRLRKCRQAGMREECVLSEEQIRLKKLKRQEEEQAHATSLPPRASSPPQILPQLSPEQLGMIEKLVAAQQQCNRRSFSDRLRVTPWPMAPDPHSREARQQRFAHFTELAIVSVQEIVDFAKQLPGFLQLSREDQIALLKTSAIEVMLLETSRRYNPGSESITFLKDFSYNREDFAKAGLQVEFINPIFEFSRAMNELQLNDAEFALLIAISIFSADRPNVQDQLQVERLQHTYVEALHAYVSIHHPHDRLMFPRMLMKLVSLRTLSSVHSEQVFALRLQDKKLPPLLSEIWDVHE
Summary of the method: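 In this multiplexed TRANS system, compounds act on HepG2 cells carrying GAL4-UAS reporter units and a receptor-GAL4 fusion for 24 h. Induced reporter RNA is amplified, fluorescently labelled and sized by capillary electrophoresis, with DMSO as baseline.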

[16] = target: Hepatocyte nuclear factor 4-alpha (Homo sapiens) (UniProt P41235); experiment: ATG_HNF4a_TRANS: Attagene TRANS-FACTORIAL HepG2 Assay for human Hepatocyte Nuclear Factor 4 alpha (HNF4a) (AID 2282982; active means hit-call score of the fitted dose curve at least 0.9, where 1 is the maximum); details: HepG2 HNF4a transactivation reporter, mRNA readout
Chain of Hepatocyte nuclear factor 4-alpha (Homo sapiens) (P41235 whole entry, looked up, the tested form may be a part): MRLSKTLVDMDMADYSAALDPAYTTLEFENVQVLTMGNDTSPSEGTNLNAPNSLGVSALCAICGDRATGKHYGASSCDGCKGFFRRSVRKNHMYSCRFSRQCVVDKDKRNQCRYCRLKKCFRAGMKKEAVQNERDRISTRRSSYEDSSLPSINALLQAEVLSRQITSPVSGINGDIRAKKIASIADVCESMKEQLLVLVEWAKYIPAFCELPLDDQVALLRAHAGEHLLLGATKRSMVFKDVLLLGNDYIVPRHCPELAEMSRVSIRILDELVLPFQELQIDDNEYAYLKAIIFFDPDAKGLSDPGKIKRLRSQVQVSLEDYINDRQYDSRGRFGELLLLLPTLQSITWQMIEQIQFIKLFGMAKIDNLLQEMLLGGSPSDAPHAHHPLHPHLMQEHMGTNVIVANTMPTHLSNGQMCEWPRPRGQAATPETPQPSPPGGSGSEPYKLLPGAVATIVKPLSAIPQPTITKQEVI
Summary of the method: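 Cells used were human HepG2, transiently carrying GAL4-UAS reporter units read out against exogenous NR-GAL4 chimeras. Reporter transcript levels after 24 h dosing were quantified by fluorescent RT-PCR and capillary electrophoresis.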

[17] = ATG_M_32_TRANS: Attagene TRANS-FACTORIAL HepG2 Assay for M32 Transcription Factor (Internal Marker) (AID 2282984; active means hit-call score of the fitted dose curve at least 0.9, where 1 is the maximum;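 further: transcript level of a background control reporter unit measured by RT-PCR and capillary electrophoresis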); details: HepG2 Attagene TRANS M32 internal marker reporter
Summary of the method: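 Human hepatoma HepG2, transient MRTU transfection, 24 h treatment. RNA → RT-PCR → fluorescent primer extension → HpaI digest (2 h, 37 C) → CE. Positive-direction fit vs DMSO.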

[18] = ATG_M_06_TRANS: Attagene TRANS-FACTORIAL HepG2 Assay for M06 Transcription Factor (Internal Marker) (AID 2282983; active means hit-call score of the fitted dose curve at least 0.9, where 1 is the maximum); details: HepG2 Attagene TRANS M06 internal marker reporter
Summary of the method: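 Internal-marker background readout from a multiplexed TRANS reporter system in HepG2; 24 h dosing; mRNA induction quantified by RT-PCR plus capillary electrophoresis fluorescence; DMSO as negative control and baseline.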

[19] = target: Nuclear respiratory factor 1 (Homo sapiens) (UniProt Q16656); experiment: ATG_NRF1_CIS: Attagene CIS-FACTORIAL HepG2 Assay for human Nuclear Respiratory Factor 1 (NRF1) Orphan Gene (AID 2282987); details: HepG2 NRF1 cis-element reporter, Attagene multiplex; actives raise or lower the signal
Chain of Nuclear respiratory factor 1 (Homo sapiens) (Q16656 whole entry, looked up): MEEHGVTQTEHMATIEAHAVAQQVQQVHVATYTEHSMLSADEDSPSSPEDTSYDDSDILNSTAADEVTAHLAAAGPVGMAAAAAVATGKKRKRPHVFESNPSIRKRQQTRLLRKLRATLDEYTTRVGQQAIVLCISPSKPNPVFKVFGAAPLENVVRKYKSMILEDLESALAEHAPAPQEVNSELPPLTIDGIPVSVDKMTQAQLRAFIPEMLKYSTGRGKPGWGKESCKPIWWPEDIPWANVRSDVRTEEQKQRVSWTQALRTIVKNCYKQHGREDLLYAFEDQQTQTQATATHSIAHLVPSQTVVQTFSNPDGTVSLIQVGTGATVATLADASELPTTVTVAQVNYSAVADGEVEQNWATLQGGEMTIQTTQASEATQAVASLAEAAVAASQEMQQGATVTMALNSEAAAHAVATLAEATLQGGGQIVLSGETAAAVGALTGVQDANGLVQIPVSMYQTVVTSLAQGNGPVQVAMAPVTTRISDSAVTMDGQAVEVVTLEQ
Summary of the method: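 Measured: fluorescent reporter-specific RT-PCR products from transfected HepG2 cells, separated by capillary electrophoresis. Exposure lasted 24 h. Analysis used bidirectional curve fitting with DMSO as negative control.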

Measured: AC50

Cc1cc(F)ccc1-c1cc(N2CC[C@@H](O)[C@H]2CO)ncc1N(C)C(=O)C(C)(C)c1cc(C(F)(F)F)cc(C(F)(F)F)c1
active: [11] 12.4 µM | [12] 9.24 µM | [13] 11.8 µM | [14] 12.5 µM
inactive: [1] | [2] | [3] | [4] | [5] | [6] | [7] | [8] | [9] | [10]

O=c1c(-c2ccc(O)cc2)coc2cc(O)cc(O)c12
inactive: [1] | [2] | [15] | [16] | [3] | [4] | [5] | [6] | [7] | [8] | [9] | [10] | [13]
active: [5] 27.1 µM | [7] 73.5 µM and 168 µM | [9] 49.4 µM | [12] 29.2 µM | [14] 29.1 µM

O=C(Nc1ccc(Cl)cc1)Nc1ccc(Cl)c(Cl)c1
active: [8] 6.66 µM | [9] 5.12 µM | [12] 1.89 µM | [13] 3.5 µM | [14] 2.4 µM
inactive: [1] | [2] | [15] | [16] | [17] | [3] | [4] | [5] | [6] | [7] | [10]

COc1ccc2cc(S(=O)(=O)N[C@H](CC(=O)N[C@H](Cc3ccc(CN4[C@H](C)CCC[C@@H]4C)cc3)C(=O)N(C)C(C)C)c3ccc4c(c3)OCO4)ccc2c1
active: [8] 11 µM | [9] 11 µM | [10] 11 µM | [11] 5.1 µM | [12] 19.1 µM | [13] 16.4 µM | [14] 11.3 µM
inactive: [1] | [2] | [15] | [16] | [3] | [4] | [5] | [6] | [7]

COc1cc(C(=O)NC2CCN(C)CC2)ccc1Nc1ncc2c(n1)N(C1CCCC1)CC(F)(F)C(=O)N2C
active: [5] 0.709 µM | [9] 1.07 µM | [10] 1.94 µM | [12] 22.7 µM | [13] 19.1 µM | [14] 14.6 µM
inactive: [1] | [2] | [15] | [4] | [6] | [7] | [8]

CC1=CC(=O)/C(=C(/C)O)C(=O)O1
inactive: [1] | [15] | [16] | [18] | [4] | [19] | [5] | [8] | [9] | [10] | [12] | [13] | [14]
